Bioassay records as filed in PubChem BioAssay.
In the library only some 19% were active in any assay of this set; here they are far more common.
HT1080 IDH1KD tx = kills HT-1080 cells with IDH1 knockdown. HT-1080 IDH1 knockdown viability, ATP luminescence, 48 h. Potency, µM (top dose mostly 46.1 µM), for the others: top-dose activity, negative = toxicity, usual class: cytotoxic. 2% of 360,000 active. AID 686971;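 also: 0% = DMSO wells and -100% = cell-free medium wells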
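Using the IDH1-knockdown HT-1080 line run in the same batch and compound series as the NT line, viability after 48 h at 37 °C was determined by CellTiter-Glo luminescence and expressed as % activity.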
KB-3-1 tox = KB-3-1 parental cell cytotoxicity. Potency, µM (titrated, usually from 46.1 µM), actives largely listed as cytotoxic. AID 1347075. 1.4% of 400,000 active. KB-3-1 viability, CellTiter-Glo ATP luminescence, 72 h; also: nearly all actives have a fitted effect of over 60% in size
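KB-3-1 parental drug-naive adenocarcinoma cells in DMEM/10% FBS, incubated 72 h at 37 C with pin-transferred compounds across a concentration series. Viability by CellTiter-Glo luminescence; concentration-response curves fitted after normalization.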
HT1080NT lethal = kills 2HG-producing HT-1080-NT fibrosarcoma cells; AID 686970; HT-1080-NT fibrosarcoma viability, CellTiter-Glo ATP luminescence, 48 h; 1.6% of 360,000 active; Potency, µM (highest dose often 46.1 µM), inactives show at the top dose activity, negative = less viability, hits mostly cytotoxic;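 also: NT is the 2HG producing partner of a matched IDH1 knockdown line; 0% = DMSO-treated cells and -100% = media-only wells without cells; nearly all actives have a fitted effect of over 55% in size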
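HT-1080-NT fibrosarcoma cells (2HG-overproducing), 750 cells/well in RPMI with 5% FBS, dosed after 2 h and incubated 48 h at 37C. CellTiter-Glo luminescence normalized to DMSO and no-cell wells; concentration-response curves fitted and classed.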
DT40 TDP1 CPT = DT40-hTDP1 cell growth loss with CPT | chicken DT40 Tdp1-/-;hTDP1 cells + 20 nM CPT, ATP luminescence, 48 h | Potency, µM (titrated, usually from 46.2 µM), without a hit: at the top dose activity change, negative = growth inhibition, hits mostly inhibitors | 12% of 420,000 active | AID 686979; also: nearly all actives have a fitted effect of over 55% in size
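Chicken DT40 Tdp1-/- cells complemented with human TDP1, 400 cells/well, exposed to compounds plus 20 nM camptothecin for at least 48 h at 37 C; viability read as ATP content by CellTiter-Glo luminescence.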
DT40 TDP1 no CPT = qHTS for Inhibitors of human tyrosyl-DNA phosphodiesterase 1 (TDP1): qHTS in cells in absence of CPT; DT40 Tdp1-/- hTDP1 cells, no CPT, ATP luminescence, 48 h; Potency, µM (doses to about 46.2 µM), inactives show at the top dose activity change, negative = growth inhibition, hits mostly inhibitors; 15% of 420,000 active; also: nearly all actives have a fitted effect of over 55% in size
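Growth kinetics read by CellTiter-Glo luminescence after ≥48 hr at 37 °C. Cells: DT40 Tdp1-/- stably carrying human TDP1, 400 per well, compound exposure in the absence of CPT (DMSO vehicle).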
KB-V1 MDR tox = kills drug-selected multidrug resistant KB-V1 cells; 3.4% of 400,000 active; KB-V1 MDR cells viability, CellTiter-Glo, 72 h; Potency, µM (series often up to 46.1 µM), usual class: cytotoxic; also: nearly all actives have a fitted effect of over 60% in size
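Cytotoxicity toward P-gp-expressing KB-V1 cells was determined as loss of CellTiter-Glo luminescence after 72 h at 37 degrees C. Compounds were tested in quantitative HTS format across a concentration range, with curves fitted to normalized data.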
Numbers without * were called inactive; i = inactive; ? = inconclusive; . = not tested or not shown. Calls follow the shape of the dose curve; as a rule, active = well fitted curve in the direction sought with a large enough effect; inconclusive = small, poorly fitted or top-dose-only effect, or another doubt; inactive = no such curve, though single readings can be large; an effect the other way counts as inactive or inconclusive. Unless noted, % is scaled to controls: 0 for no effect and ±100 for the full control effect; potency is read from the fitted curve at half-maximal effect.

SMILES	HT1080 IDH1KD tx	KB-3-1 tox	HT1080NT lethal	DT40 TDP1 CPT	DT40 TDP1 no CPT	KB-V1 MDR tox
C/C(CC(=O)Nc1ccccn1)=N\NC(=O)c1ccc([N+](=O)[O-])cc1Cl	16%	i	-3%	1%	4%	i
CC(C)(C)OC(=O)NCCCC[C@H](NC(=O)c1nc[nH]c1C(=O)NCc1ccc(CNC(=O)OC(C)(C)C)cc1)C(=O)OC(C)(C)C	0%	i	-18%	?	16µM*	i
O=C(Nc1ccccc1)c1ccc(S(=O)(=O)NCC2CCCO2)cc1 (configuration not stated)	4%	?	-8%	-26%	-23%	?
CCOC(=O)c1scc(-c2ccc(C)cc2)c1S(=O)(=O)Nc1ccc(F)c(F)c1	.	i	.	-13%	?	i
COc1ccccc1CNC(=O)c1ccc(Cn2c(SCc3ccccc3)nc3cccnc32)cc1	.	i	.	?	?	i
CC1(c2cccc3ccccc23)OC(=O)c2ccccc21 (configuration not stated)	?	?	-4%	?	?	18µM*
CCN(CC)C(=O)C1=C(C)N(Cc2ccc(C(C)(C)C)cc2)C(=O)C(CC(=O)NCc2cccs2)C1 (configuration not stated)	-1%	i	-11%	23µM*	23µM*	?
COc1ccc(OC)c(NC(=O)c2sc3nc4c(cc3c2N)CCCCCC4)c1	.	i	.	?	?	i
O=C(Cn1ncc2c(=O)oc3ccccc3c21)NCc1cccnc1	-4%	i	-2%	1.3µM*	9.2µM*	?
CCCCc1c(-c2ccc(OC)cc2)ncn1CCc1ccccc1OC	16µM*	?	16µM*	21µM*	23µM*	15µM*
O=C(Nc1ccccc1N1CCN(C(=O)c2ccccc2)CC1)c1ccc(Br)o1	-4%	?	-9%	?	21µM*	?
Cc1ccc(S(=O)(=O)NCC(=O)NCC(=O)OC(C(=O)NC(N)=O)C(C)C)cc1C (configuration not stated)	7%	i	7%	-4%	5%	i
Cc1ccccc1-c1nc2cc(N)ccc2o1	0%	i	0%	7%	-26%	?
Cc1cc(NC(=O)c2oc3ccccc3c2C)ccc1-n1cnnn1	3%	i	?	18µM*	23µM*	?
CCOC(=O)C1(Cc2cccc(OC)c2)CCN(Cc2cnc(N)nc2)CC1	6%	i	19%	10%	-16%	i
COc1cccc(CN(C(=O)COc2ccc(Cl)cc2)C2CCS(=O)(=O)C2)c1 (configuration not stated)	-6%	i	-25%	-26%	?	i
COc1ccc(C)cc1NC(=O)CSc1nnnn1Cc1ccccc1	2%	i	-2%	?	?	i
COc1ccccc1CNc1nc(-c2ccccc2CN(C)C)nc2ccccc12	.	.	.	12µM*	6.5µM*	.
COc1cc(-c2nnc(SCC(=O)NCc3ccccc3Cl)o2)cc(OC)c1OC	.	i	.	?	?	i
COC(=O)[C@]12CCCCC=C1N(CCC1=CCCCC1)C(=O)[C@H](CC(=O)NCc1ccc(OC)c(OC)c1)C2	-20%	?	1%	?	?	i
CN1CCN(c2cccc(Nc3nn4c(=O)c5ccc(Br)cc5nc4s3)c2)CC1	.	i	.	.	.	i
